According to PubChem BioAssay AID2813 (NMMLSC, 2010):
“And” between values parts separate entries of the source, which are not always exact repeats. Identical values can stand only once. In all, about 1,300 compounds went through this assay and about 20 (2%) were called active. Cut-off read from the data, not from the text of the source: active = inhibition above about 40%; inactive = the rest. The list is a sample of the results.

molecular target: Integrin alpha-4 (Homo sapiens) (UniProt P13612); experiment: retest of VLA-4 allosteric modulators, confirmation, cell-based, cherry-picked plates, U937, HUTS-21 LIBS antibody (AID 2813); details: U937 cells, HUTS-21 LIBS mAb binding, flow cytometry; at 6.7 µM; active compounds read high; LDV ligand present at threefold Kd;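 note: 0% = ligand without compound and 100% = no ligand background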
Sequence (P13612 whole entry, looked up): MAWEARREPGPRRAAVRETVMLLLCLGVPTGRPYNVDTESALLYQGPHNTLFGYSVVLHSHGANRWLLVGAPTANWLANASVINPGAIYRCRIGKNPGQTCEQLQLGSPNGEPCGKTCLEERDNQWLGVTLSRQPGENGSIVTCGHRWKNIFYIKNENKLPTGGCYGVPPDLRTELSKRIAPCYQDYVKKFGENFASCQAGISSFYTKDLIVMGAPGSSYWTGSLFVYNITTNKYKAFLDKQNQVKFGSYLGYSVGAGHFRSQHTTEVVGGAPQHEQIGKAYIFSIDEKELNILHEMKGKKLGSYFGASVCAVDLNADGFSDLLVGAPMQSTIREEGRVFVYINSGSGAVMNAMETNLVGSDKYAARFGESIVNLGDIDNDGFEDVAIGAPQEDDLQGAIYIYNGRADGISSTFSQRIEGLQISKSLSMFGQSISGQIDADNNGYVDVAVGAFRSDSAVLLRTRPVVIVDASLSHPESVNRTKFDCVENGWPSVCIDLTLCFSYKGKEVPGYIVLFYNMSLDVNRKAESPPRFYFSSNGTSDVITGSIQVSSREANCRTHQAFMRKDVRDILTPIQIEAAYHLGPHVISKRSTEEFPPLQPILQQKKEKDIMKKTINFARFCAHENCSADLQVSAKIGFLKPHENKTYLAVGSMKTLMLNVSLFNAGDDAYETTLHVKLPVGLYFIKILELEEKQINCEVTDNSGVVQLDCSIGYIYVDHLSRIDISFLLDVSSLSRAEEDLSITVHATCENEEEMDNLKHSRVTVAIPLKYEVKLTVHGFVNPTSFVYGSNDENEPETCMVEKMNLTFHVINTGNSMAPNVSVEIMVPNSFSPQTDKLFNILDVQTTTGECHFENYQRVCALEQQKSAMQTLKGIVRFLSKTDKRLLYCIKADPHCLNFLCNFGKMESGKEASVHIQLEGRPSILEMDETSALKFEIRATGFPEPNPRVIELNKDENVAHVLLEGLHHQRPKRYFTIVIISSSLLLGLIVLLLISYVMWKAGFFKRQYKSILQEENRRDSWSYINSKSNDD

inhibition, inactive:
COc1ccc(C(=O)N2CCC(C(=O)Nc3cccc(C)c3)CC2)cc1OC -6.72%
Cc1ccc(NC(=O)OCc2cncs2)cc1 11.7%
CC1(C)SC2C(NC(=O)COc3ccccc3)C(=O)N2C1C(=O)O (stereo not given) 4.42%
COC(=O)[C@]1(Cc2ccccc2)N[C@H](CN(C)S(=O)(=O)c2ccc(OC(F)(F)F)cc2)[C@@H]2C(=O)N(Cc3ccccc3)C(=O)[C@@H]21 -5.51%
CSc1nc(-c2ccco2)nn1C(=O)CCc1ccccc1 9.03%
Cc1cccc(NS(=O)(=O)c2ccc(C)c(C(N)=O)c2)c1 0.43%
CC1(C(=O)NCCc2c[nH]c3ccccc23)C=CC2(CCCCC2)N1C(=O)c1ccccc1 (stereo not given) 5.58%
CCCOc1ccc(N2C(=O)CC(N(CCc3ccc(S(N)(=O)=O)cc3)C(C)=O)C2=O)cc1 (stereo not given) -1.15%
CC(=O)NC12CC3CC(C1)CC(C(=O)N1CCN(S(=O)(=O)c4cccs4)CC1)(C3)C2 -0.75%
Cc1nn(CC(=O)Nc2ccc(C#N)cc2)c(C)c1[N+](=O)[O-] -11.4%
Nc1ccc(Cl)c(S(=O)(=O)Nc2ccccc2Cl)c1 -5.79%
O=C1Cc2cc(S(=O)(=O)Nc3cccc(F)c3)ccc2N1 -8.24%
CC(OC(=O)c1c(F)cccc1F)C(=O)NCCC1=CCCCC1 (stereo not given) 1.98%
O=C(Nc1cccc(S(=O)(=O)Nc2ccc(Cl)cc2)c1)c1ccc2c(c1)OCCO2 -8.53%
Cc1cc(C)n(CC(O)CN(c2ccccc2)S(=O)(=O)c2ccc3ccccc3c2)n1 (stereo not given) 11.9%
CC/C(O)=C1\C(=O)CC(C)(C)CC1=NCCc1nc2ccccc2[nH]1 -5.52%
CC(=O)c1cccc(NC(=O)C2CCN(C(=O)c3ccccc3Cl)CC2)c1 5.38%
COC(=O)c1c(NC(=O)c2c(Cl)cnn2C)sc(C)c1C -13.4%
CCn1c(SCC(=O)Nc2nc(C)cs2)nnc1C(C)NC(=O)c1ccccc1 (stereo not given) 0.62% and 0%
Cc1ccc(S(=O)(=O)N2[C@@H](c3ccc(Br)cc3)C(C(=O)O)=C[C@H]2CC2CCCC2)cc1 4.02%
Cc1cc(C)cc(C(=O)NCC(=O)OCC(=O)N2CCCCC2)c1 13.7%
Cc1ccnc(NC(=O)c2ccco2)n1 -3.54%
S=C(Nc1cccnc1)Nc1ccccn1 -4.45%
COc1cccc(-c2cccc(NC(=O)C3CCN(C4CCC4)CC3)c2)c1 3.49%
COc1cccc(N2CCN(C3CC(=O)N(c4ccc(Cl)cc4)C3=O)CC2)c1 (stereo not given) 3.08%
CCOC(=O)N1CCN(S(=O)(=O)c2ccc3c(c2)C(C)C(=O)N3)CC1 (stereo not given) 0.62%
CCOC(=O)C1CCCN(S(=O)(=O)c2ccc3c(c2)C(C)(C)C(=O)N3C)C1 (stereo not given) 0.62%
CC(=O)c1ccc(N2CCN(S(=O)(=O)c3ccc4c(c3)CC(=O)N4C)CC2)cc1 -9.51%
O=C(CN1CCC(NC(=O)Nc2ccccc2)CC1)Nc1cccc([N+](=O)[O-])c1 1.64%
Cc1cnc(NC(=O)C2CCCC2)s1 -4.15%
Cc1ccc(S(=O)(=O)N2[C@@H](c3cccc4ccccc34)C(C(=O)O)=C[C@H]2C(C)(C)C)cc1 1.98%
CCCN(CC1COc2ccccc2O1)C(=S)Nc1ccc(C)cc1 (stereo not given) -14.3%
COCCNC(=O)Cn1cc2c(n1)CCCCC2 3.34%
CC(C)(C)NC(=O)NC(=O)COC(=O)Cn1c(C(F)(F)F)nc2ccccc21 -13.5%
COc1ccccc1NC(=O)c1cc(Cl)nnc1Cl 0%
COC(=O)N/N=C/c1c[n+]([O-])c2ccccc2[n+]1[O-] 1.64%
COc1cccc(-c2sc3ccc(OC)cc3c2-c2ccc(OCCN3CCCCC3)cc2)c1 3.49%
CCc1ccc2c(c1)C1(NN=C(c3ccccc3)S1)C(=O)N2 (stereo not given) 2.06%
Cc1cc(C(=O)OCC(=O)Nc2ccc(F)c(F)c2)c(C)o1 0%
CCNC(=S)NNC(=O)Cc1ccccc1 -5.51%
CCOC(=O)C1(S(=O)(=O)c2ccccc2)CCN(Cc2ccccc2)CC1 1.76%
COCCOC(=O)C1=C(C)Nc2nc(C)nn2C1c1ccccc1 (stereo not given) 3.82%
CCCOc1ccccc1C1CC(=O)Nc2cc3c(cc21)OCO3 (stereo not given) 37.9%
Cc1cc(C(=O)OCC(=O)NCc2ccco2)c(C)n1-c1ccccc1 24.9%
CCc1nnc(NC(=O)[C@@H](NC(=O)c2cccc(C)c2)C(C)C)s1 3.73%
O=C(Nn1c(-c2ccccc2)nc2ccccc2c1=O)c1ccc([N+](=O)[O-])cc1 -13.4%
CC(C)N(Cc1ccccc1)C(=S)Nc1ccc(OC(F)F)cc1 -7.72%
Cc1cnc(NC(=O)CSc2nnc(C)s2)s1 -0.75%
CCOc1ccc(N(CC(=O)Nc2ccccc2F)S(=O)(=O)c2c(C)[nH]c(=O)[nH]c2=O)cc1 5.58%
COc1ccccc1C1CC(=O)n2c(nc(-c3ccccc3)c2-c2ccccc2)S1 (stereo not given) -0.36%
COc1ccc(-c2sc3ccccc3c2-c2ccc(OCCN3CCOCC3)cc2)cc1 7.43%
CCOC(=O)C1(S(=O)(=O)c2ccc(Cl)cc2)CCN(Cc2ccccc2)CC1 5.07%
CC(=O)c1ccc(NC(=O)Cn2c(=O)oc3ccccc32)cc1 2.42%
CCOC(=O)c1ccc(N2C(=O)CC(N3CC(C)OC(C)C3)C2=O)cc1 (stereo not given) 5.58% and 0%
Cc1cc(C)cc(OCC(=O)NCc2cc(C)nc3ccccc23)c1 -0.36%
NC(=O)Cn1c(=O)oc2ccccc21 -9.51%
Cc1c(CN2CCC(CO)(CCOc3ccccc3)CC2)[nH]c2ccc(Cl)cc12 22.3%
CCC(C)(C)NC(=O)c1cc([N+](=O)[O-])ccc1N1CCCCC1 -9.35%
O=C(CN1CCN(c2ncccn2)CC1)Nc1ccccc1C(F)(F)F 4.55%
Cc1ccccc1OCCC(=O)OCC(=O)NC(C)c1ccccc1 (stereo not given) 9.45%
CC(=O)N1CCc2cc(S(=O)(=O)Nc3ccccc3N3CCN(C)CC3)ccc21 1.98%
Cc1nn(Cc2ccc(Cl)c(Cl)c2)c(C)c1NC(=O)c1cc(C2CC2)on1 -4.2%
COc1ccc2sc(-c3ccccc3OC)c(-c3ccc(OCCN4CCCC4)cc3)c2c1 -4.83%
O=C(Cn1c(NCCO)nc2ccccc21)c1ccc(Cl)cc1Cl 8.37%
Cc1ccc(/C=C/C(=O)OCC(=O)NCc2ccc(Cl)cc2)o1 -0.23%
